Results: the supplement of paper PMC12645437, “Orthogonal IMiD-Degron Pairs Induce Selective Protein Degradation in Cells” (ACS Chemical Biology, 2025)
The full ranking holds about 8,300 sequences; the median of “log2 fold change of degron read counts, EGFP-low vs EGFP+ sorted cells (limma voom), compound-induced degradation” is about -1.1, and the highest 2% start at about 3.2. Only a selection was taken, and the highest values are over-represented in it overall.

T1: CRBN, Q96SW2
T1 chain: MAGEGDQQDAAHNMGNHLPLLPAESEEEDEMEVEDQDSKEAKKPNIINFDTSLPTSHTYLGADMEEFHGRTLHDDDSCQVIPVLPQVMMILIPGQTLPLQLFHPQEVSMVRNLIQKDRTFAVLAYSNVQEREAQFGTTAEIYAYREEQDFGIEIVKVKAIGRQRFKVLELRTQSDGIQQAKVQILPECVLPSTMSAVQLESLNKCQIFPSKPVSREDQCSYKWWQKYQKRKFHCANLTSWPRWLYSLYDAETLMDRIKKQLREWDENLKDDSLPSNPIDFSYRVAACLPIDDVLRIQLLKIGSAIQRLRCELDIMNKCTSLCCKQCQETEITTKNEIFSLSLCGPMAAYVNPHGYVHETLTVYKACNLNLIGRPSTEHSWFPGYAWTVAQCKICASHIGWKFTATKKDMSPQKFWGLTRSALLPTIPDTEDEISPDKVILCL


Target: T1, CRBN, Q96SW2
Test: log2 fold change of degron read counts, EGFP-low vs EGFP+ sorted cells (limma voom), compound-induced degradation; higher = more compound-induced degradation of the degron-EGFP fusion; degrons are variants of IKZF1/3 zinc finger 2; compound dose not given here
Conditions: Jurkat, 18 h
[1] = compound: compound 19 (5-tert-butyl-thalidomide)
[2] = compound: compound 22 (5-morpholino-thalidomide)
[3] = compound: compound 33 (diphenyl IMiD analogue)
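Also: pooled lentiviral library of zinc finger degron-EGFP fusions in mCherry-positive Jurkat cells, FACS-sorted after compound exposure, with degron abundance counted by next-generation sequencing.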

| Sequence | log2 fold change of degron read counts [1] | log2 fold change of degron read counts [2] | log2 fold change of degron read counts [3] | log2 fold change of degron read counts (compound: thalidomide) |
| --- | --- | --- | --- | --- |
| FFCPICGRAFTQKGNLLRHIKL [46F_47F_49P_50I_52G_53R_54A_55F_67L_, Q9UKT9] | -0.764 | -1.23 | -0.0789 | -1.31 |
| FICPVCGAYFTQKGNLLRHIKL [46F_47I_49P_50V_52G_53A_54Y_55F_67L_, Q9UKT9] | -0.575 | 1.65 | 1.98 | 1.66 |
| FHCEVCGAWFTQKGNLLRHIKL [46F_47H_49E_50V_52G_53A_54W_55F_67L_, Q9UKT9] | -1.47 | -1.81 | -0.825 | -1.89 |
| LDCEICGFICTQKGNLLRHIKL [46L_47D_49E_50I_52G_53F_54I_55C_67L_, Q9UKT9] | -0.803 | -0.92 | -0.72 | -0.457 |
| LRCPICGFDCTQKGNLLRHIKL [46L_47R_49P_50I_52G_53F_54D_55C_67L_, Q9UKT9] | -1.49 | -1.07 | 0.189 | 0.67 |
| LRCNQCGFACTQKGNLLRHIKL [46L_47R_49N_50Q_52G_53F_54A_55C_67L_, Q9UKT9] | -1.46 | -1.7 | -0.712 | -0.94 |
| FWCDQCGAQFTQKGNLLRHIKL [46F_47W_49D_50Q_52G_53A_54Q_55F_67L_, Q9UKT9] | 0.249 | 2.32 | -0.8 | -1.65 |
| FCCEICGHVFTQKGNLLRHIKL [46F_47C_49E_50I_52G_53H_54V_55F_67L_, Q9UKT9] | -2.85 | -3.23 | -2.09 | -2.16 |
| FMCPICGAAFTQKGNLLRHIKL [46F_47M_49P_50I_52G_53A_54A_55F_67L_, Q9UKT9] | 2.31 | 2.47 | 2.94 | 2.32 |
| FACPICGAAFTQKGNLLRHIKL [46F_47A_49P_50I_52G_53A_54A_55F_67L_, Q9UKT9] | 3.73 | 2.93 | 1.69 | 1.69 |
| FCCPICGAAFTQKGNLLRHIKL [46F_47C_49P_50I_52G_53A_54A_55F_67L_, Q9UKT9] | 3.34 | 2.84 | 2.48 | 2.21 |
| FDCPICGAAFTQKGNLLRHIKL [46F_47D_49P_50I_52G_53A_54A_55F_67L_, Q9UKT9] | 2.39 | 0.645 | 1.79 | 2.2 |
| FLCPICGAAFTQKGNLLRHIKL [46F_47L_49P_50I_52G_53A_54A_55F_67L_, Q9UKT9] | 1.31 | 0.494 | 1.82 | 1.59 |
| FTCPICGAAFTQKGNLLRHIKL [46F_47T_49P_50I_52G_53A_54A_55F_67L_, Q9UKT9] | 2.48 | 2.97 | 2.48 | 2.67 |
| FICNVCGAIFTQKGNLLRHIKL [46F_47I_49N_50V_52G_53A_54I_55F_67L_, Q9UKT9] | -2.95 | -2.03 | 0.29 | -1.36 |
| FVCNQCGRVFTQKGNLLRHIKL [46F_47V_49N_50Q_52G_53R_54V_55F_67L_, Q9UKT9] | -2.6 | -2.87 | -2.56 | -2.9 |
| FLCDVCGAGFTQKGNLLRHIKL [46F_47L_49D_50V_52G_53A_54G_55F_67L_, Q9UKT9] | -0.0363 | -1.56 | -0.558 | -1.42 |
| FMCDICGAQFTQKGNLLRHIKL [46F_47M_49D_50I_52G_53A_54Q_55F_67L_, Q9UKT9] | -1.1 | -0.152 | 2.21 | -0.153 |
